Measurements published in PubChem BioAssay (NCATS).
For part of these data: Potency and affinity values are given separately. Active and inactive are the calls of the source. How the calls were made is not given here.

What was measured:
[1] = Ebola virus entry assay, green fluorescence channel
[2] = Ebola virus entry assay, blue channel fluorescence
[3] = Ebola virus entry assay, ratio channel
[4] = Ebola virus entry assay, green channel fluorescence
[5] = Ebola virus entry assay, reporter ratio channel; Channel type: primary
[6] = Ebola virus entry assay, blue channel (ratio component)

Measured: efficacy
Wherever efficacy is given: 0% is about no effect.

O=C(O)Cn1c(C(=O)Nc2nc(-c3ccccc3Cl)cs2)cc2ccccc21
inactive: [1] -23.1% | [2] | [3] | [4] | [5] | [6]

C#Cc1ccc(-c2ccccc2F)cc1
inactive: [1] 15.3% | [2] | [3] | [4] | [5] | [6]

CN(C)CC[C@@H](c1ccc(Cl)cc1)c1ccccn1
inactive: [1] -31.3% | [2] | [3] | [4] | [5] | [6]

CCCCNc1cc(C(=O)O)cc(S(N)(=O)=O)c1Oc1ccccc1
inactive: [1] -14.8% | [2] | [3] | [4] | [5] | [6]

CC(C)=CCC/C(C)=C/CC/C(C)=C/C(=O)OCC(=O)[C@@]1(O)CC[C@H]2[C@@H]3CCC4=CC(=O)C=C[C@]4(C)[C@H]3[C@@H](O)C[C@@]21C
inactive: [1] 14.4% | [2] | [3] | [4] | [5] | [6]

CCCCCN(CCCCC)C(=O)C(CCC(=O)O)NC(=O)c1ccc(Cl)c(Cl)c1 (stereo not drawn)
inactive: [1] 12.6% | [2] | [3] | [4] | [5] | [6]

NC(=O)NNc1ccccc1
inactive: [1] -21.6% | [2] | [3] | [4] | [5] | [6]

CN1CCN(c2cc3c(nn2)Oc2ccccc2N3C)CC1
inactive: [1] -18% | [2] | [3] | [4] | [5] | [6]

CC(=O)Oc1ccc(C2(c3ccc(OC(C)=O)cc3)Oc3ccccc3NC2=O)cc1
inactive: [1] -26.7% | [2] | [3] | [4] | [5] | [6]

CN(C)C(=O)CNC(=O)Cc1ccccc1
inactive: [1] 16.6% | [2] | [3] | [4] | [5] | [6]

O=C(O)/C=C/c1ccc(Cn2ccnc2)cc1
inactive: [1] -14.9% | [2] | [3] | [4] | [5] | [6]

C[C@H]1COc2c(C3(N)CC3)c(F)cc3c(=O)c(C(=O)O)cn1c23
inactive: [1] 9.63% | [2] | [3] | [4] | [5] | [6]

CCCCCOc1ccc(C2SC(=O)NC2=O)cc1OCC (stereo not drawn)
inactive: [1] 24.1% | [2] | [3] | [4] | [5] | [6]

CC(=O)OC[C@H]1O[C@@](COC(C)=O)(O[C@H]2O[C@H](COC(C)=O)[C@@H](OC(C)=O)[C@H](OC(C)=O)[C@H]2OC(C)=O)[C@@H](OC(C)=O)[C@@H]1OC(C)=O
inactive: [1] 9.99% | [2] | [3] | [4] | [5] | [6]

O=C1OC(OC(=O)c2cccnc2Nc2cccc(C(F)(F)F)c2)c2ccccc21 (stereo not drawn)
inactive: [1] -25.3% | [2] | [3] | [4] | [5] | [6]

CCCCN(CCCC)C(C(N)=O)c1ccc(OC)cc1 (stereo not drawn)
inactive: [1] 14.3% | [2] | [3] | [4] | [5] | [6]

CSc1ccc(C(=O)c2[nH]c(=O)[nH]c2C)cc1
inactive: [1] 19.8% | [2] | [3] | [4] | [5] | [6]

O=c1[nH]c2cc(C(F)(F)F)c(N3CCOCC3)cc2n(CP(=O)(O)O)c1=O
inactive: [1] -34.7% | [2] | [3] | [4] | [5] | [6]

Cn1c(=O)c2c(ncn2C)n(C)c1=O
inactive: [1] -24.5% | [2] | [3] | [4] | [5] | [6]

C/C=C(/C(=C/C)c1ccc(OC(C)=O)cc1)c1ccc(OC(C)=O)cc1
inactive: [1] 15.4% | [2] | [3] | [4] | [5] | [6]

CN1C(=O)CC(c2ccccc2)C1=O (stereo not drawn)
inactive: [1] 12.2% | [2] | [3] | [4] | [5] | [6]

OC[C@@H](O)[C@@H](O)[C@H](O)[C@H](O)CO
inactive: [1] 11.8% | [2] | [3] | [4] | [5] | [6]

Cc1cc(C(C)(C)C)c(O)c(C(C)(C)C)c1
inactive: [1] -23% | [2] | [3] | [4] | [5] | [6]

COc1nc(C)nc(Cl)c1NC1=NCCN1
inactive: [1] -23.1% | [2] | [3] | [4] | [5] | [6]

COC(=O)[C@@H](N)Cc1ccc(O)c(O)c1
inactive: [1] -12% | [2] | [3] | [4] | [5] | [6]

CCn1cc(C(=O)O)c(=O)c2cc(F)c(N3CCNCC3)nc21
inactive: [1] -17.3% | [2] | [3] | [4] | [5] | [6]

CCCc1ncc(C(=O)O)s1
inactive: [1] -25.8% | [2] | [3] | [4] | [5] | [6]

Nc1ccc(S(=O)(=O)Nc2cnc3ccccc3n2)cc1
inactive: [1] -10.5% | [2] | [3] | [4] | [5] | [6]
